From PubChem BioAssay AID1745847 (National Center for Advancing Translational Sciences (NCATS), 2022)
Among all 2,100 compounds or so, about 670 (32%) were called active. Inconclusive results (about 50%) are left out. The list shows a part of the results. Values without a mark were called inactive. Calls come from the whole dose curve; as a rule, active = well fitted inhibition curve with a large enough effect; inconclusive = small, poorly fitted or top-dose-only effect; inactive = no such curve, though single readings can be large or run the other way.

assay: CMV-Luciferase Counterscreen for Inhibitors of ATXN expression; conditions: HEK-293 CMV-luciferase reporter, luminescence, 24 h; series mostly up to 57.5 µM; note: nearly all actives have a fitted effect of over 55% in size
Description: PI: Daniel Scoles Ph.D. University of Utah School of Medicine, Salt Lake City, Utah MLPCN Grant: NS073009 Spinocerebellar ataxia type 2 (SCA2) is a multisystem neurodegenerative disease caused by a dominantly acting mutation leading to expansion of a polyQ domain in the ataxin-2 protein (ATXN2). SCA2 patients develop progressive ataxia and later lose function in other neuronal systems. Prominent parkinsonian signs develop in some patients. Like many neurodegenerative disorders, no symptomatic or disease-modifying treatments are known. The primary objective of the proposed research is to identify compounds inhibiting ATXN2 expression and to test them for efficacy in SCA2 mouse models. We have developed a cell-based assay paired with an in vivo mouse model using identical luciferase expression constructs. This approach takes advantage of an ATXN2-luciferase transgene, with the luciferase gene flanked by the upstream and downstream portions of the ATXN2 gene. Here we describe a 5-7 dose quantitative high thoroughput screen (qHTS) for compounds lowering ATXN2 expression. We screened the NIH Molecular Libraries Small Molecule Repository (MLSMR) and NCGC's mechanistically annotated (MIPE) and drug repurposing (NPC) collections of compounds for lowering expression of an ATXN2-luciferase reporter in HEK-293 cells. The assay is a multiplexed cell viability assay to ensure target reduction in the absence of cytotoxicity. Secondary qHTS assays included a CMV-luciferase reporter expressed in HEK-293 cells as well as a biochemical assay using recombinant luciferase to detect inhibitors of the reporter enzyme. Compounds that inhibit ATXN2 expression but is not cytotoxic were selected for confirmatory and secondary screens.
PROTOCOL TABLE (as described by Inglese J, Shamu CE and Guy RK. 2007) SEQUENCE No. (e.g., 1, 2, 3, etc.); PARAMETER (e.g., Cells, Incubation, Reagent, etc.); VALUE; DESCRIPTION. 1; Cells; 4 uL; white, solid bottom, 1536-well Greiner assay plate. 2; Incubation; 2 hr; 37 degree C in 5% humidified CO2. 3; Compounds; 23 nL; Kalypsis pintool (Wako USA) equipped with a 1536-well pin head. 4; Incubation; 24 hr; 37 degree C in 5% humidfified CO2. 5; Reagent; 1 uL; Gly-Phe-7-Amino-4-trifluoromethylcoumarin. 6; Incubation; 30 min; 37 degree C in 5% humidfified CO2. 7; Detection; Fluorescence; Viewlux plate reader (PerkinElmer). 8; Reagent; 3 uL; SteadyGlo luciferase solution (Promega). 9; Incubation; 5 min; room temperature. 10; Detection; Luminescence; ViewLux plate reader (PerkinElmer). NOTES (numbers refer to Sequence numbers above) 1. HEK-293 cells expressing CMV-luciferase reporter (designated as SC cells) were suspended in phenol-red free DMEM and dispensed in assay plates using a Multidrop Combi dispenser (Thermo Fisher Scientific). 2. Assay plates were incubated. Evaporation was prevented by covering assay plates with metal lids containing holes to allow gas diffusion. 3. Compounds were added in a dose response manner with the final concentrations of 57, 11.4, 2.28, 0.46, 0.091, 0.018, 0.0037 uM. Vehicle-only plates, with DMSO being pin-transferred to columns 5-48, were inserted uniformly at the beginning and the end of each library to monitor and record any shifts in assay performance. 5. 125 uM Gly-Phe-7-Amino-4-trifluoromethylcoumarin (MP Biomedicals) working concentration was used at a final concentration of 25 uM. 7. To assess cell viability; the assay plates were read using the ViewLux high-throughput CCD imager (PerkinElmer), wherein single end-point fluorescence measurement was acquired (excitation 405/10; emission 540/25 nm). 8. Detection reagent SteadyGlo Luciferase (Promega) was added to the assay plate. 10. Luminescence is then measured on the ViewLux imager equipped with a clear emission filter using a 2 sec exposure. […]
% is set by controls: 0 for no effect and ±100 for the full control effect; potency is the fitted concentration of half-maximal effect.

Compound | Potency | activity change, negative = inhibition
COc1ccc(CCNCc2ccc(F)cc2)cc1OC |  | -5.47% [at 11.4 µM]
Cc1ccc(N2C(=O)NC(=O)/C(=C/C=C/c3ccco3)C2=O)cc1 |  | 82.1% [at 11.4 µM]
O=[N+]([O-])c1ccc(C(c2ccc([N+](=O)[O-])cc2)c2ccc([N+](=O)[O-])cc2)cc1 | 17800 nM (active) | 
C[C@]12CC[C@H](O)C[C@H]1CC[C@@H]1[C@@H]2CC[C@]2(C)[C@@H](C3=CC(=O)OC3)CC[C@]12O | inactive | 
CC1CC(C)CC(C)C(O)C(C#N)=CC=CCC(C2CCCC2C(=O)O)OC(=O)CC(O)C(C)C1 (stereo unspecified) | 316 nM (active) | 
Clc1ccc2[nH]c3c(c2c1)CCNC3 |  | -18.6% [at 11.4 µM]
C[C@]12CCC3C(CCC4=CC(O)CC[C@@]43/C=N/O)C1(O)CCC2C1=CC(=O)OC1 (stereo partly specified) | inactive | 
CC(=O)OC1CC2(O)C3CCC4CC(O)CCC4(C)C3CCC2(C)C1C1=CC(=O)OC1 (stereo unspecified) | inactive | 
CCOC(=O)c1c(N)n(CCN2CCCCC2)c2nc3ccccc3nc12 | inactive | 
CC(C)CCn1c(N)c(C(=O)NCc2cccs2)c2nc3ccccc3nc21 | 14100 nM (active) | 
COc1cc2c(cc1OC)C1C(=O)c3ccc4c(c3OC1CO2)CC(C(C)C)O4 (stereo unspecified) | 794 nM (active) | 
C1=NCCc2c1[nH]c1ccccc21 |  | 110% [at 11.4 µM]
C[C@@H]1C[C@@H]([C@H](O)CC2CC(=O)NC(=O)C2)C(=O)[C@@H](C)C1 | 2820 nM (active) | 
C[C@H]1C[C@@H](C)C(=O)[C@@H]([C@H](O)CC2CC(=O)NC(=O)C2)C1 | 282 nM (active) | 
O=C1NC2C(=CC(O)C(O)C2O)c2cc3c(cc21)OCO3 (stereo unspecified) | 251 nM (active) | 
CNC(=O)Nc1ccc(C(=O)N/N=C\C23CC[C@@H](O)CC2(O)CC[C@@H]2[C@@H]3CCC3(C)C(C4=CC(=O)OC4)CCC23O)cc1 (stereo partly specified) | inactive | 
Cc1c2ccncc2c(C)c2c1[nH]c1ccccc12 | 5010 nM (active) | 
CCC(C)(O)C(=O)OC1C(=O)OC2CC3C(C)=CC(=O)C(O)C3(C)C3C4(O)OCC23C1C(C)C4O (stereo unspecified) | 316 nM (active) | 
CC(=O)OC1(C)CC(C)C(=O)C(C(O)CC2CC(=O)NC(=O)C2)C1 (stereo unspecified) | 126 nM (active) | 
CCC(C)OC(=O)c1c(N)n(Cc2cccs2)c2nc3ccccc3nc12 (stereo unspecified) | 17800 nM (active) | 
CC[C@@]1(O)C(=O)OCc2c1cc1n(c2=O)Cc2cc3c(NC(=O)CN)cccc3nc2-1 | 56.2 nM (active) | 
